Results taken from PubChem BioAssay (Tox21).
Values joined by “and” are separate entries in the source; they are usually repeats but may differ in a detail not shown here. Identical values can stand only once. Inconclusive results are not listed. Entries that show only a call come without a potency. More than one record can exist for a structure, and the calls need not agree. Active and inactive are the calls of the source. Unless noted, calls follow the shape of the dose curve; as a rule, active = well fitted curve in the direction sought with a large enough effect in the repeat runs; inconclusive = weak or mixed curves; inactive = no such curve, though single readings can be large; an effect the other way counts as inactive or inconclusive.

Legend:
[1] = qHTS assay to identify aromatase inhibitors - cell viability counter screen (AID 743084);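 also: cells stimulated with testosterone during compound exposure; nearly all actives have a fitted effect of over 55% in size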
[2] = molecular target: Aryl hydrocarbon receptor (Homo sapiens) (UniProt P35869); assay: qHTS assay to identify small molecule that activate the aryl hydrocarbon receptor (AhR) signaling pathway (AID 743085);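 also: HG2L7.5c1 human HepG2 liver cells with stably integrated DRE-driven firefly reporter; series mostly up to about 70 µM; nearly all actives have a fitted effect of over 15% in size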
Procedure, shortened: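 A multiplexed format paired cell viability (CellTiter-Fluor fluorescence) with AhR-dependent luciferase output (ONE-Glo luminescence) in the same wells of HepG2 DRE-luc cells after 24 h compound exposure at 37C.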

[3] = qHTS assay to identify small molecule antagonists of the peroxisome proliferator-activated receptor gamma (PPARg) signaling pathway - cell viability counter screen (AID 743194); conditions: Potency: co-treated with 50 nM rosiglitazone unless noted; also: nearly all actives have a fitted effect of over 55% in size
Procedure, shortened: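 Viability was measured as CellTiter-Glo luminescence in GeneBLAzer PPARg UAS-bla HEK293H cells. These cells had been exposed 17 h at 37 C to compounds together with rosiglitazone at 50 nM final, with the beta-lactamase readout taken in the same wells.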

[4] = qHTS assay for small molecule agonists of the antioxidant response element (ARE) signaling pathway (AID 743202; active = well fitted activation curve with a large enough effect in the signal ratio in the repeat runs, not every such curve was filed as active; the % refers to the signal ratio)
Procedure, shortened: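 Beta-lactamase reporter activity, read as fluorescence intensity, reflects ARE/Nrf2 pathway induction in HepG2 cells after 16 h compound exposure at 37 C; substrate loading was 2 h at room temperature.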

[5] = qHTS assay for small molecule agonists of the antioxidant response element (ARE) signaling pathway - cell viability counter screen (AID 743203; calls by dose curve; also: nearly all actives have a fitted effect of over 55% in size; also: potency is read from the fitted curve at half-maximal effect)
Procedure, shortened: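 ATP content via CellTiter-Glo luminescence served as the viability measure. Cells: ARE-bla HepG2, 2,000 per well. Exposure: 16 hrs, 37C/5% CO2.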

[6] = qHTS assay for small molecule activators of the heat shock response signaling pathway (AID 743210; active = well fitted activation curve with a large enough effect in the signal ratio in the repeat runs, with a control signal flat, not every such curve was filed as active; the % refers to the signal ratio;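 also: HeLa cells with beta-lactamase reporter driven by heat shock elements; series mostly up to about 63 µM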)
Procedure, shortened: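 Fluorescence from a cleaved B/G FRET substrate (2.5 h, room temp) reports HSE-driven beta-lactamase in HeLa cells treated 5 h at 37 C with DMSO-dissolved compounds.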

[7] = qHTS assay to identify small molecule agonists of the peroxisome proliferator-activated receptor delta (PPARd) signaling pathway - cell viability counter screen (AID 743211); also: nearly all actives have a fitted effect of over 55% in size; also: potency is read from the fitted curve at half-maximal effect
Procedure, shortened: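 Tox21 library compounds, delivered in DMSO, were incubated 17 h with PPARd-bla HEK293H cells; cytotoxicity was taken from CellTiter-Glo luminescence read 30 min after reagent addition.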

[8] = molecular target: Peroxisome proliferator-activated receptor delta (Homo sapiens) (UniProt Q03181); assay: qHTS assay to identify small molecule agonists of the peroxisome proliferator-activated receptor delta (PPARd) signaling pathway (AID 743212; calls by dose curve)
Procedure, shortened: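 Steps: seed PPARd-bla HEK293H cells; incubate 5 h, 37 C, 5% CO2; add compounds in DMSO; incubate, 37 C; add LiveBLAzer B/G FRET substrate; hold 2 h at room temperature; measure fluorescence.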

[9] = qHTS assay to identify small molecule antagonists of the peroxisome proliferator-activated receptor delta (PPARd) signaling pathway - cell viability counter screen (AID 743213); also: nearly all actives have a fitted effect of over 50% in size; also: potency is read from the fitted curve at half-maximal effect
Procedure, shortened: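 PPARd-bla HEK293H cells (3000/well) got compound plus 300 nM L165041 agonist for 17 h at 37 C. Viability in the same wells came from CellTiter-Glo luminescence after 30 min at room temperature.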

[10] = molecular target: Peroxisome proliferator-activated receptor delta (Homo sapiens) (UniProt Q03181); assay: qHTS assay to identify small molecule antagonists of the peroxisome proliferator-activated receptor delta (PPARd) signaling pathway (AID 743215; active = well fitted inhibition curve with a large enough effect in the signal ratio in the repeat runs, not every such curve was filed as active; the % refers to the signal ratio;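 also: cells stimulated with agonist L165041 at 300 nM final during compound exposure; series mostly up to about 62 µM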)
Procedure, shortened: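 Here, a reporter line (HEK293H, beta-lactamase under a UAS) measures PPARd signaling. Compounds are tested against agonist L165041 at 300 nM final concentration over 17 h at 37 C, with fluorescence read after substrate.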

[11] = molecular target: Bile acid receptor (Homo sapiens) (UniProt Q96RI1); assay: qHTS assay to identify small molecule antagonists of the farnesoid-X-receptor (FXR) signaling pathway (AID 743217; active = well fitted inhibition curve with a large enough effect in the signal ratio in the repeat runs, not every such curve was filed as active; the % refers to the signal ratio)
Procedure, shortened: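 Test compounds are pin-transferred onto FXR-bla HEK 293T cells, then chenodeoxycholic acid is added at 50 uM final. After 16 h at 37 °C, LiveBLAzer B/G substrate is applied for 2 h at room temperature and fluorescence read.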

[12] = qHTS assay to identify small molecule agonists of the farnesoid-X-receptor (FXR) signaling pathway - cell viability counter screen (AID 743218); also: nearly all actives have a fitted effect of over 45% in size; also: potency is read from the fitted curve at half-maximal effect
Procedure, shortened: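 Quantitative HTS counter screen measuring ATP-based viability via CellTiter-Glo luminescence in HEK 293T cells carrying a UAS-driven beta-lactamase reporter, after 16 h compound exposure at 37 C.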

[13] = molecular target: Bile acid receptor (Homo sapiens) (UniProt Q96RI1); assay: qHTS assay to identify small molecule agonists of the farnesoid-X-receptor (FXR) signaling pathway (AID 743220; active = well fitted activation curve with a large enough effect in the signal ratio in the repeat runs, not every such curve was filed as active; the % refers to the signal ratio)
Procedure, shortened: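 FXR-UAS-bla HEK 293T cells carrying a UAS-driven beta-lactamase reporter were plated for 5 h at 37C/5% CO2, then exposed to DMSO-dissolved Tox21 10K compounds for 16 h at 37C. A LiveBLAzer B/G FRET substrate was loaded for 2 h at room temperature before fluorescence reading.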

[14] = qHTS assay to identify small molecule antagonists of the farnesoid-X-receptor (FXR) signaling pathway - cell viability counter screen (AID 743221; active = well fitted cell-killing curve with a large enough effect in the repeat runs, not every such curve was filed as active; also: nearly all actives have a fitted effect of over 50% in size; also: potency is read from the fitted curve at half-maximal effect)
Procedure, shortened: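 Cytotoxicity is taken from ATP luminescence (CellTiter-Glo, 30 min, room temperature) in FXR-bla HEK 293T cells previously incubated 16 h at 37 C with compound and chenodeoxycholic acid at 50 uM final.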

[15] = molecular target: Vitamin D3 receptor (Homo sapiens) (UniProt P11473); assay: qHTS assay to identify small molecule agonists of the vitamin D receptor (VDR) signaling pathway (AID 743222; calls by dose curve)
Procedure, shortened: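 Tox21 cell reporter format: VDR-bla line, 16 h compound exposure in 5% CO2 at 37C, then fluorescence intensity after 2 h with LiveBLAzer B/G FRET substrate.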

[16] = molecular target: Vitamin D3 receptor (Homo sapiens) (UniProt P11473); assay: qHTS assay to identify small molecule antagonists of the vitamin D receptor (VDR) signaling pathway (AID 743223; active = well fitted inhibition curve with a large enough effect in the signal ratio in the repeat runs, not every such curve was filed as active; the % refers to the signal ratio)
Procedure, shortened: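 Quantitative HTS in VDR-bla reporter cells stimulated with 1alpha,25-dihydroxyvitamin D3, 3 nM final. Compound exposure 16 h, 37C, 5% CO2. Read-out: beta-lactamase FRET substrate fluorescence, 2 h RT.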

[17] = molecular target: Peroxisome proliferator-activated receptor gamma (Homo sapiens) (UniProt P37231); assay: qHTS assay to identify small molecule agonists of the peroxisome proliferator-activated receptor gamma (PPARg) signaling pathway (AID 743094; active = well fitted activation curve with a large enough effect in the signal ratio in the repeat runs, not every such curve was filed as active; the % refers to the signal ratio)
Procedure, shortened: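 Agonism was assessed in a beta-lactamase reporter system, HEK293H cells with a stably integrated UAS-bla construct under PPARg control; the 17 h treatment at 37C preceded a 1 h room-temperature FRET substrate read.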

[18] = qHTS assay for small molecule activators of the heat shock response signaling pathway - cell viability counter screen (AID 743209); also: nearly all actives have a fitted effect of over 50% in size
Procedure, shortened: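 Compounds dissolved in DMSO were added to overnight-plated HSE-bla HeLa cells and left 5 h at 37 C. Cell viability was quantified by luminescence using CellTiter-Glo.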

[19] = molecular target: Peroxisome proliferator-activated receptor gamma (Homo sapiens) (UniProt P37231); assay: qHTS assay to identify small molecule antagonists of the peroxisome proliferator-activated receptor gamma (PPARg) signaling pathway (AID 743191; calls by dose curve; also: series mostly up to about 63 µM; nearly all actives have a fitted effect of over 30% in size)
Procedure, shortened: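 Beta-lactamase reporter under UAS control in HEK293H PPARg-bla cells; compound treatment 17 h at 37C. Read-out: fluorescence intensity after 1 h room-temperature incubation with LiveBLAzer B/G FRET substrate.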

[20] = qHTS assay to identify small molecule that activate the aryl hydrocarbon receptor (AhR) signaling pathway - cell viability counter screen (AID 743086);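 also: HepG2 liver cells carrying the AhR DRE luciferase reporter; series mostly up to about 70 µM; nearly all actives have a fitted effect of over 45% in size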
Procedure, shortened: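 Cytotoxicity counter screen: CellTiter-Fluor signal (30 min, 37 C) in 4000 HepG2 cells/well carrying the DRE-luciferase reporter, following 24 h compound exposure at 37 C.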

Chain of Aryl hydrocarbon receptor (Homo sapiens) (P35869 whole entry, looked up): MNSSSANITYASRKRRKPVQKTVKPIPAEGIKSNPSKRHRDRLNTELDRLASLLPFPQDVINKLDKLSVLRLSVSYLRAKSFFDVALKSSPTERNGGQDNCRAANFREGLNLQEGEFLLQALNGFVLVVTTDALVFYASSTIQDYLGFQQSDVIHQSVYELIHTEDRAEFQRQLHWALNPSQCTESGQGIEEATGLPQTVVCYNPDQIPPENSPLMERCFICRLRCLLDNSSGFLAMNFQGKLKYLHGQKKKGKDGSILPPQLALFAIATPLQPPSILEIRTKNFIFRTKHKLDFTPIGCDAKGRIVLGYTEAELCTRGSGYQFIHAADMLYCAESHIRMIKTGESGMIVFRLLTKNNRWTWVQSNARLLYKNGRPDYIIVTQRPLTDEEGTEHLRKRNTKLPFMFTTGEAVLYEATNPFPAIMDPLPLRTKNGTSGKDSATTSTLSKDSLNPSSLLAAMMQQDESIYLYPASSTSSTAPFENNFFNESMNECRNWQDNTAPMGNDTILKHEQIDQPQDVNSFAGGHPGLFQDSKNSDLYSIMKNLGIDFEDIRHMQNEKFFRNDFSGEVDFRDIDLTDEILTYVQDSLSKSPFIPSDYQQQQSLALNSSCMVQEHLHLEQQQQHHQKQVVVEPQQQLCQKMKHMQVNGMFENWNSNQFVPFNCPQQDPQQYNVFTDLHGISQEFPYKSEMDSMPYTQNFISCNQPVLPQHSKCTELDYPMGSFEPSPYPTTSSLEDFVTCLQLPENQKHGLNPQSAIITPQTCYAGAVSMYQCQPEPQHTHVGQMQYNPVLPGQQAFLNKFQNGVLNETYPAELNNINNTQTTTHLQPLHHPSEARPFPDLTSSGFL
Chain of Peroxisome proliferator-activated receptor gamma (Homo sapiens) (P37231 whole entry, looked up): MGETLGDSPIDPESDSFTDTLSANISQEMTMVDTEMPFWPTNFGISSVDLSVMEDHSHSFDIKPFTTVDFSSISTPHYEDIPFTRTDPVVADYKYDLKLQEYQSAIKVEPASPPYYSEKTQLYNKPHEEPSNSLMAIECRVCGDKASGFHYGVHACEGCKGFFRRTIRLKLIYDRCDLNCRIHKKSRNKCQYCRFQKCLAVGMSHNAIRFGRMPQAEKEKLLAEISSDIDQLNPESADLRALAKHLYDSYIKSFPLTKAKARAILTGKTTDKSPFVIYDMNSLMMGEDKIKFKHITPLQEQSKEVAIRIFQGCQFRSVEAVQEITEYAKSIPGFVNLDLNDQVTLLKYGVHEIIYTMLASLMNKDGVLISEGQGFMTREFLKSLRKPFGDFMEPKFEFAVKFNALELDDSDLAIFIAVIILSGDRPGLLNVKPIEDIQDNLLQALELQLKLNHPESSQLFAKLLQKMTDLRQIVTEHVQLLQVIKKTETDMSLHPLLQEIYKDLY
Chain of Vitamin D3 receptor (Homo sapiens) (P11473 whole entry, looked up): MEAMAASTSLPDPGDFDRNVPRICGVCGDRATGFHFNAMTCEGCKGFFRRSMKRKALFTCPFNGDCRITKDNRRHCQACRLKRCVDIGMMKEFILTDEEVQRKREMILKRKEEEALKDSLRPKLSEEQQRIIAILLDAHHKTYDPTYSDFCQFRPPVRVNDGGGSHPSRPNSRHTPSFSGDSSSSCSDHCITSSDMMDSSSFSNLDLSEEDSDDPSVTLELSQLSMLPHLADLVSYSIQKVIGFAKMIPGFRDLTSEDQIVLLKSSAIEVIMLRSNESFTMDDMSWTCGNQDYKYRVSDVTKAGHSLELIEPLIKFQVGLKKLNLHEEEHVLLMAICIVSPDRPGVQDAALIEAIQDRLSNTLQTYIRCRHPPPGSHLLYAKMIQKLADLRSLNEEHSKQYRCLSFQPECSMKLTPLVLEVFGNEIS
Chain of Bile acid receptor (Homo sapiens) (Q96RI1 whole entry, looked up): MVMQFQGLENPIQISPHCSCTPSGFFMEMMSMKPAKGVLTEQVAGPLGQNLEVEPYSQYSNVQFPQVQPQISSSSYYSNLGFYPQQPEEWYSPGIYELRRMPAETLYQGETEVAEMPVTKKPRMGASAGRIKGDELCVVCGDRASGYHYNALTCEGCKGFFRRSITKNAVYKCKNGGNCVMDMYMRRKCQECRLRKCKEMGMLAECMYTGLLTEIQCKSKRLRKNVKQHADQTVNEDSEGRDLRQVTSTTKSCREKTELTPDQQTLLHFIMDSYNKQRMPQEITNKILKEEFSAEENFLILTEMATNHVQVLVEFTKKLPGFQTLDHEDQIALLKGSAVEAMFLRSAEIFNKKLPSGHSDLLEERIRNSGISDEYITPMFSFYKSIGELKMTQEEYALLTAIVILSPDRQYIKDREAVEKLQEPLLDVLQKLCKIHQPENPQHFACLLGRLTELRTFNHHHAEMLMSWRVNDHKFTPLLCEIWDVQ
Chain of Peroxisome proliferator-activated receptor delta (Homo sapiens) (Q03181 whole entry, looked up): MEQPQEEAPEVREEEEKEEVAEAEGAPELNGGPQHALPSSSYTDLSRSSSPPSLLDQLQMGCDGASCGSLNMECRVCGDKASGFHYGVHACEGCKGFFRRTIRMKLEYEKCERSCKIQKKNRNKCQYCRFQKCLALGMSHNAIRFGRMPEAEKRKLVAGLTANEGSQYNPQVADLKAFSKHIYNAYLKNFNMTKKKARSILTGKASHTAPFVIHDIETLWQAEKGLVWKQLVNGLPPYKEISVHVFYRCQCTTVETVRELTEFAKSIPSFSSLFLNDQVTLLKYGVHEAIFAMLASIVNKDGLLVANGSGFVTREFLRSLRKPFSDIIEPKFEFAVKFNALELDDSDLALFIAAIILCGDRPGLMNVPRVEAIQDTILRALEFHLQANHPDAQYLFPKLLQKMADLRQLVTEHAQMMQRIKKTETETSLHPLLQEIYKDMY

| SMILES | Potency [1] | Potency [2] | Potency [3] | Potency [4] | Potency [5] | Potency [6] | Potency [7] | Potency [8] | Potency [9] | Potency [10] | Potency [11] | Potency [12] | Potency [13] | Potency [14] | outcome [15] | Potency [16] | Potency [17] | Potency [18] | Potency [19] | Potency [20] |
| --- | --- | --- | --- | --- | --- | --- | --- | --- | --- | --- | --- | --- | --- | --- | --- | --- | --- | --- | --- | --- |
| C=C(CC(=O)O)C(=O)O | inactive | inactive | inactive | inactive | inactive | inactive | inactive | inactive | inactive | inactive | inactive | inactive | inactive | inactive | inactive | inactive | – | – | – | – |
| CC(CN1c2ccccc2Sc2ccccc21)N(C)C (configuration not stated) | inactive | inactive | – | inactive | 68.6 µM (active) and inactive | – | 49.5 µM (active) and 21.9 µM (active) | – | 49.5 µM (active) and 24.5 µM (active) | – | – | 49.5 µM (active) and 27.5 µM (active) | – | 49.5 µM (active) | – | – | inactive | – | – | – |
| NC(=O)c1ncn([C@@H]2O[C@H](CO)[C@@H](O)[C@H]2O)n1 | inactive | inactive | inactive | – | inactive | – | inactive | inactive | – | inactive | – | inactive | – | inactive | – | – | inactive | – | – | – |
| Clc1cccc(Cl)c1NC1=NCCN1 | inactive | inactive | inactive | inactive | inactive | inactive | inactive | – | inactive | – | – | inactive | – | inactive | inactive | inactive | – | – | – | – |
| CCOC(=O)CC(=O)OCC | – | – | inactive | – | inactive | – | inactive | inactive | inactive | inactive | inactive | inactive | inactive | inactive | inactive | inactive | – | – | – | – |
| O=C(NCC1CCCCN1)c1cc(OCC(F)(F)F)ccc1OCC(F)(F)F (configuration not stated) | – | – | inactive | inactive | inactive | – | inactive | – | inactive | – | – | inactive | – | inactive | inactive | inactive | – | inactive | – | – |
| CCCCCCCC(=O)O | inactive | inactive | inactive | – | inactive | – | inactive | – | inactive | – | – | inactive | – | inactive | inactive | inactive | – | – | – | – |
| CC(C)c1ccc(C(C)C)cc1 | inactive | inactive | inactive | inactive | inactive | inactive | inactive | – | inactive | – | inactive | inactive | inactive | inactive | inactive | inactive | – | inactive | inactive | – |
| Cc1ccccc1C=O | inactive | inactive | inactive | – | inactive | – | inactive | inactive | inactive | inactive | – | inactive | – | inactive | inactive | inactive | – | inactive | inactive | – |
| NCCNCCNCCN | – | – | inactive | inactive | inactive | – | inactive | – | inactive | – | inactive | inactive | inactive | inactive | inactive | inactive | – | inactive | – | inactive |
